Assay results reported in PubChem BioAssay AID1159580 (chemical genetic matrix, 2015).
“And” between values parts separate entries of the source, which are not always exact repeats. Identical values can stand only once. The whole screen tested about 5,500 compounds, of which about 2,000 (36%) were called active. Inconclusive results (about 18%) are left out. Cut-off read from the data, not from the text of the source: active = normalized growth mostly below about 0.91 (no sharp cut-off); inconclusive = no clear call, values can overlap the other calls; inactive = mostly above about 0.92. Some of the results follow.

Test: chemical genetic growth profiling, strain panel (AID 1159580);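 note: tested at 20 µM; growth read once vehicle control cultures reached saturation at 30 °C; 1 = growth at the plate median or of vehicle wells; lower values mean less growth of the strain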
Settings: S. cerevisiae deletion strains, growth OD

Measured: normalized growth

C[C@@H]1CC[C@H]2[C@@H](C)C(O)O[C@@H]3O[C@@]4(C)CC[C@@H]1[C@]32OO4 (some centres not stated)
active: locus YAL013W, strain DEP1, hits give low values 0.528 | locus YAL021C, strain ccr4, hits give low values 0.507 | locus YAL026C, strain drs2, hits give low values 0.358 | locus YAL030W, strain snc1, hits give low values 0.319 | locus YBL061C, strain skt5, hits give low values 0.337 | locus YBR009C, strain hhf1, hits give low values 0.215 | locus YBR023C, strain chs3, hits give low values 0.331 | locus YBR171W, strain sec66, hits give low values 0.608 | locus YBR229C, strain ROT2, hits give low values 0.7 | locus YBR231C, strain swc5, hits give low values 0.253 | locus YBR279W, strain paf1, hits give low values 0.276 | locus YCL011C, strain gbp2, hits give low values 0.231 | locus YCL016C, strain dcc1, hits give low values 0.275 | locus YCL029C, strain bik1, hits give low values 0.325 | locus YCL061C, strain MRC1, hits give low values 0.312 | locus YCL069W, strain vba3, hits give low values 0.315 | locus YCR088W, strain abp1, hits give low values 0.321 | locus YDL005C, strain med2, hits give low values 0.448 | locus YDL035C, strain GPR1, hits give low values 0.295 | locus YDL040C, strain nat1, hits give low values 0.408 | locus YDL074C, strain BRE1, hits give low values 0.556 | locus YDL101C, strain DUN1, hits give low values 0.325 | locus YDL134C, strain PPH21, hits give low values 0.314 | locus YDL185W, strain tfp1, hits give low values 0.139 | locus YDL192W, strain arf1, hits give low values 0.547 | locus YDR001C, strain nth1, hits give low values 0.377 | locus YDR069C, strain doa4, hits give low values 0.386 | locus YDR101C, strain arx1, hits give low values 0.459 | locus YDR137W, strain rgp1, hits give low values 0.348 | locus YDR150W, strain NUM1, hits give low values 0.262 | locus YDR159W, strain sac3, hits give low values 0.471 | locus YDR162C, strain NBP2, hits give low values 0.356 | locus YDR195W, strain ref2 0.54 | locus YDR297W, strain sur2, hits give low values 0.384 | locus YDR318W, strain mcm21, hits give low values 0.258 | locus YDR334W, strain swr1, hits give low values 0.276 | locus YDR335W, strain msn5, hits give low values 0.492 | locus YDR388W, hits give low values 0.316 | locus YDR392W, strain spt3, hits give low values 0.133 | locus YDR502C, strain sam2, hits give low values 0.415 | locus YEL003W, strain gim4, hits give low values 0.237 | locus YEL037C, strain rad23, hits give low values 0.407 | locus YEL061C, strain CIN8 (second series), hits give low values 0.295 | locus YEL061C, strain CIN8, hits give low values 0.302 | locus YER015W, strain faa2, hits give low values 0.179 | locus YER016W, strain bim1, hits give low values 0.235 | locus YER110C, hits give low values 0.275 | locus YER111C, strain swi4, hits give low values 0.5 | locus YER155C, strain BEM2 (second series), hits give low values 0.568 | locus YER155C, strain BEM2, hits give low values 0.345 | locus YER167W, strain BCK2, hits give low values 0.198 | locus YFR010W, strain ubp6, hits give low values 0.391 | locus YGL078C, strain dbp3, hits give low values 0.477 | locus YGL086W, strain mad1, hits give low values 0.279 | locus YGL167C, strain pmr1, hits give low values 0.781 | locus YGL173C, strain kem1, hits give low values 0.729 | locus YGL227W, strain vid30, hits give low values 0.254 | locus YGL240W, strain doc1, hits give low values 0.23 | locus YGL248W, strain PDE1, hits give low values 0.282 | locus YGL253W, strain hxk2, hits give low values 0.251 | locus YGR078C, strain PAC10, hits give low values 0.527 | locus YGR135W, strain pre9, hits give low values 0.653 | locus YGR229C, strain SMI1, hits give low values 0.286 | locus YGR252W, strain gcn5, hits give low values 0.665 | locus YHR013C, strain ard1, hits give low values 0.234 | locus YHR027C, strain rpn1, hits give low values 0.221 | locus YHR030C, strain SLT2, hits give low values 0.252 and 0.332 | locus YHR079C, strain IRE1 (second series), hits give low values 0.359 | locus YHR079C, strain IRE1, hits give low values 0.3 | locus YHR094C, strain hxt1, hits give low values 0.388 | locus YHR129C, strain ARP1, hits give low values 0.331 | locus YHR142W, strain chs7, hits give low values 0.284 | locus YHR200W, strain rpn10, hits give low values 0.562 | locus YIL066C, strain RNR3, hits give low values 0.229 | locus YIL073C, strain SPO22, hits give low values 0.308 | locus YIL125W, strain kgd1, hits give low values 0.411 | locus YIR030C, strain dcg1, hits give low values 0.381 | locus YJL092W, strain hpr5, hits give low values 0.346 | locus YJL095W, strain BCK1 (second series), hits give low values 0.267 | locus YJL095W, strain BCK1, hits give low values 0.298 and 0.302 | locus YJL115W, strain asf1, hits give low values 0.443 | locus YJL129C, strain trk1, hits give low values 0.538 | locus YJL134W, strain LCB3, hits give low values 0.589 | locus YJL154C, strain vps35, hits give low values 0.42 | locus YJL164C, strain tpk1, hits give low values 0.248 | locus YJL166W, strain qcr8, hits give low values 0.167 | locus YJL168C, strain set2, hits give low values 0.422 | locus YJL187C, strain SWE1 (second series), hits give low values 0.392 | locus YJL187C, strain SWE1, hits give low values 0.299 | locus YJR043C, strain POL32, hits give low values 0.369 | locus YJR066W, strain TOR1, hits give low values 0.319
inactive: locus YBR021W, strain FUR4, hits give low values 0.857
